This is part of a sample that, as a whole, favours compounds with a hit. Of some 83,000 tested, about 20% had one in any assay.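 For each line, cells grew in 96-well plates with the test compound present at a single concentration for 48 hours.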 A number with no mark means an inactive call. The source made the active and inactive calls. The calls were made as follows: active = growth percent below 10; inactive = the rest.
What was measured:
Assay in all cases: NCI-60 one-dose screen, 48 h (100 = growth as untreated, 0 = no growth, -100 = all killed)
NCI-H23 lung = conditions: 10 µM unless noted
NCI-H226 lung = conditions: 10 µM unless noted
NCI-H322M lung = conditions: 10 µM unless noted
HOP-62 NSCLC = conditions: 10 µM unless noted
NCI-H460 lung = conditions: 10 µM unless noted
HOP-92 NSCLC = conditions: 10 µM unless noted
NCI-H522 lung = conditions: 10 µM unless noted
A549/ATCC NSCLC = conditions: 10 µM unless noted
786-0 renal = conditions: 10 µM unless noted
COLO 205 colon = conditions: 10 µM unless noted
DU-145 prostate = conditions: 10 µM unless noted
K-562 leukemia = conditions: 10 µM unless noted
MALME-3M melanoma = conditions: 10 µM unless noted
MDA-MB-231 breast = conditions: 10 µM unless noted
SF-268 CNS = conditions: 10 µM unless noted
SF-295 CNS = conditions: 10 µM unless noted
SF-539 CNS = conditions: 10 µM unless noted
UACC-257 melanoma = conditions: 10 µM
M14 melanoma = conditions: 10 µM unless noted
RXF 393 renal = conditions: 10 µM unless noted

SMILES	growth (NCI-H23 lung)	growth (NCI-H226 lung)	growth (NCI-H322M lung)	growth (HOP-62 NSCLC)	growth (NCI-H460 lung)	growth (HOP-92 NSCLC)	growth (NCI-H522 lung)	growth (A549/ATCC NSCLC)	growth (786-0 renal)	growth (COLO 205 colon)	growth (DU-145 prostate)	growth (K-562 leukemia)	growth (MALME-3M melanoma)	growth (MDA-MB-231 breast)	growth (SF-268 CNS)	growth (SF-295 CNS)	growth (SF-539 CNS)	growth (UACC-257 melanoma)	growth (M14 melanoma)	growth (RXF 393 renal)
O=C(Cn1cc(CN2C(=O)c3ccc([N+](=O)[O-])cc3C2=O)nn1)Nc1ccc(F)cc1Cl	98%	101%	100%	109%	106%	79.7%	93.1%	99.1%	93.9%	110%	106%	97.9%	83.3%	92.4%	99.8%	104%	93.9%	97.8%	94.8%	–
CCOC(=O)c1c(Nc2ccccc2)nn2c(-c3ccc(OC)c(OC)c3)ccnc12	70.8%	54.9%	92.5%	72.7%	47.9%	5.27% (active)	69.3%	52.6%	37.6%	55.7%	74.2%	19.8%	76.2%	34.9%	68.1%	49%	60.2%	95.2%	53.6%	–
CS(=O)c1nccc(-c2c(-c3ccc(F)c(OCc4ccc(F)cc4)c3)nc3sccn23)n1 (stereo not given)	61.6%	95.3%	62.7%	100%	35.6%	16.9%	-51.8% (active)	102%	100%	100%	-9.49% (active)	–	92.3%	67.8%	100%	97.8%	88.4%	-24.6% (active)	81.6%	87.6%
C/C(=C(/c1ccc(O)cc1)c1ccc(OCCN2CCCC2)cc1)c1ccc(Cl)cc1	46.8%	72.3%	53.8%	63.1%	-1.6% (active)	50.3%	61.1%	47.6%	45.7%	-86.6% (active)	65.1%	–	-39.9% (active)	40.9%	60.9%	67.8%	0.146% (active)	-77.6% (active)	-64.7% (active)	3.89% (active)
Cc1ccc(-c2cc(-c3cccc4ccccc34)n3c(n2)nc2ccccc23)cc1	82%	57.9%	90.6%	67.5%	21.9%	71.6%	76.9%	39.6%	47.6%	59.7%	69.4%	51.1%	32.2%	73.1%	66.4%	40.9%	49.4%	75.1%	61.5%	–
Nc1nc(N)c2c(n1)NC(c1ccccc1)CC(c1ccc(Nc3nc(NCCO)nc(Nc4ccc(Cl)cc4)n3)cc1)=N2 (stereo not given)	41.2%	91.9%	63.2%	-69.6% (active)	-80.3% (active)	-79.1% (active)	41%	75.7%	-86% (active)	80.8%	41.6%	-40.7% (active)	-89.6% (active)	73.3%	76.5%	46.9%	71.1%	113%	81%	–
CC(=O)NC(C)(C)C(=O)N1CCC[C@H]1C(=O)NC(C)(C)C(=O)N[C@@H](C)C(=O)NC(C)(C)C(=O)NC(C)(C)C(=O)N[C@@H](CCC(N)=O)C(=O)NC(C)(C)C(=O)N[C@H](C(=O)NC(C)(C)C(=O)NCC(=O)N[C@@H](CC(C)C)C(=O)NC(C)(C)C(=O)N1CCC[C@H]1C(=O)N[C@H](C(=O)NC(C)(C)C(=O)NC(C)(C)C(=O)N[C@@H](CCC(N)=O)C(=O)N[C@@H](CCC(N)=O)C(=O)N[C@H](CO)Cc1ccccc1)C(C)C)C(C)C	21.1% [4.25 µM]	29.8% [4.25 µM]	71.1% [4.25 µM]	41% [4.25 µM]	29.9% [4.25 µM]	-10.1% [4.25 µM] (active)	10.6% [4.25 µM]	26.7% [4.25 µM]	80.5% [4.25 µM]	-25.1% [4.25 µM] (active)	43.5% [4.25 µM]	22.2% [4.25 µM]	-10.6% [4.25 µM] (active)	36.5% [4.25 µM]	32.9% [4.25 µM]	22.2% [4.25 µM]	24.5% [4.25 µM]	–	51.3% [4.25 µM]	18% [4.25 µM]
O=S(=O)(Nc1ccc(-n2cnc3cc(-c4ccc(O)cc4)ccc32)cc1)C1CC1	101%	96.2%	90.9%	86.8%	88.7%	115%	73.7%	82.2%	86.6%	123%	95.3%	59.8%	98.5%	84.3%	83.3%	90.1%	71.8%	98.2%	96.6%	–
O=C1c2c(c3c4cc(O)ccc4oc3c3[nH]c4ccccc4c23)C(=O)N1O	2.57% (active)	63.6%	2.25% (active)	-25.6% (active)	-6.86% (active)	-8.01% (active)	-5.7% (active)	43.5%	2.62% (active)	61.5%	11.3%	14.4%	9.51% (active)	26%	17.4%	10.2%	-15% (active)	22.1%	-4.66% (active)	–
O=c1c2c(O)cccc2oc2c3c(cc(O)c12)O[C@H]1OC=C[C@@H]31	59.9%	88.7%	88.4%	82.4%	73.5%	88.7%	79.9%	61%	98.9%	75.1%	98%	96.2%	95.2%	83.2%	94.7%	89.5%	98.4%	–	101%	99.1%
COc1ccccc1N1CCN(C2=NN=C(c3cccc(Cl)c3)c3ccccc3C2)CC1	31.6%	57.5%	37%	34.3%	1.95% (active)	46.8%	-27.1% (active)	17.2%	27%	-38.7% (active)	2.18% (active)	3.9% (active)	44.9%	-3.39% (active)	22.6%	19.3%	-11.6% (active)	56.3%	6.83% (active)	–
Cc1ccccc1/C=C/c1nn2c(-c3ccoc3C)nnc2s1	97.8%	100%	99.4%	107%	102%	93.9%	92.4%	90%	90.8%	108%	103%	–	106%	104%	101%	94%	103%	110%	–	96.2%
COc1cc(O)c2c(c1)[C@H]1O[C@@H]1C[C@H](O)[C@H](O)C(=O)/C=C\C[C@H](C)OC2=O	25.7%	37.9%	85.7%	68.7%	68.1%	-8.48% (active)	4.82% (active)	72.3%	66%	9.13% (active)	55.3%	29.9%	-24.1% (active)	48.7%	74.4%	81.7%	61.7%	–	9.43% (active)	8.74% (active)
CNC(=O)c1cc(Oc2ccc3nc(NC(=O)c4cccc(C(F)(F)F)c4)sc3c2)ccn1	101%	104%	103%	117%	103%	110%	98.9%	101%	97.2%	112%	101%	–	97.2%	104%	98%	92.6%	99.4%	104%	96.6%	106%
